{"source": "PubChem BioAssay AID2148", "about": "(The Scripps Research Institute Molecular Screening Center, 2009)", "note": "The campaign covered roughly 2,400 compounds. About 1,500 (62%) were called active. The set was probably picked from earlier hits. This is one part of a sample in which actives are shown more often than they occur. Cut-off read from the data, not from the text of the source: active = inhibition above about 22%; inactive = the rest.", "data": [{"target": "Melanin-concentrating hormone receptor 1 (Homo sapiens) (UniProt Q99705)", "assay": "antagonism of human MCHR1 receptor – cell-based, fluorescence, counter-screen for GPR7 antagonist project (AID 2148);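 note: 0% = vehicle with agonist and 100% = vehicle without agonist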", "details": "MCHR1-expressing cells, fluorescence antagonist assay; at 4.4 µM; stronger effect = higher value", "values": [{"smiles": "CCOc1ccc(-c2cc(C)[n+](CCN(CC)CC)c(-c3ccc(OCC)cc3)c2)cc1", "inhibition": "46.5% (active)"}, {"smiles": "COc1ccc(Br)cc1CNCCc1cccc(Cl)c1", "inhibition": "44.1% (active)"}, {"smiles": "CCOC(=O)C1(Cc2ccc(Cl)cc2)CCN(C(C)CCn2cccn2)CC1", "note": "(stereo not drawn)", "inhibition": "26% (active)"}]}]}
